# Results: ChEMBL document CHEMBL3988442, “University of Dundee, Small-Polar-MMV Screening Library” (2021)
# What was measured:
# [1] = target: T1, Aspartate--tRNA(Asp/Asn) ligase (Mycobacterium tuberculosis (strain ATCC 25618 / H37Rv)) (UniProt P9WFW3); assay: Assay for Asp RNA synthetase-1 from Mycobacterium tuberculosis; type: functional; design: scale not given: direction of the effect not stated beside the values; conditions: 30 µM; further: in the data most compounds retested in dose-response had high values
# T1 sequence (whole entry): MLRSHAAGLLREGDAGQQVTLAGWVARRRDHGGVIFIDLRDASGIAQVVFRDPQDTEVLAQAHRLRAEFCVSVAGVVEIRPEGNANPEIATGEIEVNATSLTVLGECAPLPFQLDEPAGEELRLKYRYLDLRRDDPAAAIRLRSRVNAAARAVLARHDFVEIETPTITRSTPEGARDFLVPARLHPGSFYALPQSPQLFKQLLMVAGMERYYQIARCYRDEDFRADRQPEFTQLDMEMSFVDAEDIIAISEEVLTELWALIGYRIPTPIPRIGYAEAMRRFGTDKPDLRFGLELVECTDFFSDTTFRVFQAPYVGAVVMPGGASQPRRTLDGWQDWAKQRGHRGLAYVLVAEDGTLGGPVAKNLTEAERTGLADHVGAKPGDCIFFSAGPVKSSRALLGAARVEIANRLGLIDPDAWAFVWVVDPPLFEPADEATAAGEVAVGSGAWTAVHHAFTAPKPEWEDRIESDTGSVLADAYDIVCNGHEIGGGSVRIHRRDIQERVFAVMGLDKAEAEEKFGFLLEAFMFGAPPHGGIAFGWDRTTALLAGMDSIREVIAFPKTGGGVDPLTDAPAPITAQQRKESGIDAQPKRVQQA
# [2] = target: Shiga toxin 2 (Escherichia coli O157:H7) (UniProt P09385+P09386); assay: E. coli 0.157:H7 Shiga Toxin SOP - stx2 screening assay; type: functional; design: scale not given: direction of the effect not stated beside the values; conditions: 30 µM
SMILES,Percent Effect [1] [%],Percent Effect [2] [%]
COc1ccccc1CN1CCC2(CC1)CC(Oc1ccccn1)CO2 (configuration not stated),1.6,-0.702
Cc1nn(CC(=O)N2CCCC2Cn2cccn2)c(C)c1Cl (configuration not stated),0.155,-3.65
Cc1cccc(-c2nc(CN3CCCCC3Cn3cncn3)no2)c1 (configuration not stated),-2.9,15.3
CC(C)N(C)C(=O)C1=NOC2(CCN(C(=O)c3ccccn3)C2)C1 (configuration not stated),2.07,3
CCNC(=O)CCc1c(C)nc2cc(O)nn2c1C,4.16,-21.5
CC1CN(C)c2ccccc2CN1C(=O)CSc1ccncc1 (configuration not stated),6.09,-6.66
CCOc1cccc(C(=O)NCCC(=O)Nc2ccncc2)c1,-3.32,-80.5
Cc1cc(C)nc(N2CCN(C(=O)c3cc(Cl)c[nH]3)CC2)n1,1.48,-6.42
CC(C)n1cc(S(=O)(=O)N2CCCCC2)cn1,-0.668,-17.6
CC(NC(=O)c1cc(-c2cccc(Cl)c2)no1)C(=O)N1CCCC1 (configuration not stated),0.15,-14.8
CN(C)[C@@H]1CCN(C(=O)c2ccsc2)[C@H]1Cc1cnn(C)c1,-0.691,-4.3
Cc1n[nH]c(C)c1NC(=O)CN1CCc2c(nc(C3CC3)n2C)C1,4.55,-6.27
CC(=O)N1CCn2cc(CNC(=O)c3cccn3C)nc2C1,1.43,-9.92
CNC(=O)[C@H]1C[C@@H]2CN(C(=O)Nc3ccc(F)cc3)C[C@H]1O2,-1.56,-24.2
CC(C)(C)c1nc(CN2CCC(c3nc4cc(Cl)ccc4o3)CC2)no1,-2.4,-14.9
Cc1ccsc1CNC(=O)Cc1c(C)nc2c(c1C)c(=O)[nH]n2C,-4.18,23.7
CC(C)C(C)NC(=O)Nc1ccccc1CN1CCOCC1 (configuration not stated),3.91,9.92
CSc1nccn1-c1cccc(C(=O)NCCCN2CCOCC2)c1,-1.07,27.6
CC(C)NC(=O)c1nnn(-c2cccc(C(F)(F)F)c2)c1C1CC1,-2.65,8.87
COCC1Cn2nnc(-c3cnn(C)c3)c2CN1Cc1ccc(C)s1 (configuration not stated),1.73,-7.17
Cc1nn(C)c(N(C)C)c1CNCc1ccc(OCC(N)=O)cc1,-6.72,-11.7
O=C1[C@H]2CN(c3ncccn3)C[C@H]2CN1Cc1ccncc1,0.211,-21.9
O=C(c1cccc(S(=O)(=O)NCCCc2ccco2)c1)N1CCOCC1,6.79,-0.897

SMILES,Percent Effect [1] [%],Percent Effect [2] [%]
CS(=O)(=O)N1CCC(c2nnc3ccc(C(=O)N4CCCC4)cn23)C1 (configuration not stated),2,-10.4
O=C(NCCc1ccsc1)Nc1cccnc1N1CCCC1,1.77,-4.75
Cc1ccc(C(=O)Nc2cn[nH]c2)cc1C,-2.79,16.5
COCCNC(=O)CN1CCN(c2nc(C)cs2)C(C)C1 (configuration not stated),-0.728,-15.9
Cc1nc(C)n(CC2CCCN(CCNC(=O)OC(C)(C)C)C2)n1 (configuration not stated),-2.36,7.06
CNC(=O)[C@@]12CCO[C@@H]1CCN(S(=O)(=O)c1cccnc1)C2,0.229,7.61
CCN(CC)C(=O)CCc1c(C)nc2cc(O)nn2c1C,-1.56,-6.53
Cc1cc(C)n(CC2CN(CC(=O)NC3CCCC3)CCO2)n1 (configuration not stated),0.91,13.3
Cc1csc2ncc(-c3ccnc(N4CCN(C)CC4)n3)c(=O)n12,1.78,-20.6
Cc1nccnc1N1CCC2(CCCN(C3CCOCC3)C2=O)C1 (configuration not stated),-1.21,-27.2
CC(C)c1nc(C2CCCN2C(=O)c2cnc[nH]2)no1 (configuration not stated),0.204,26.7
CC(C)COCC(NC(=O)c1cccnc1)c1ccco1 (configuration not stated),2.37,21
COc1ccnc(C(=O)N2CCCC(c3noc(C)n3)C2)c1 (configuration not stated),0.885,1.38
Cc1ccoc1C(=O)NC1CCN(Cc2cccc3c2OCCO3)CC1,-2.4,-34.8
O=C(c1ccc[nH]1)N1CCn2cc(CN3CCCC3)nc2C1,-2.37,0.78
COc1cccc(-c2nc(CNCCn3cccn3)cs2)c1,-2.68,-60.9
CC(C)=CCN1CCOC(Cn2nc(C)cc2C)C1 (configuration not stated),-3.08,24.4
O=C(NCc1cccnc1-n1cccn1)C1CC(=O)N(CC2CC2)C1 (configuration not stated),-2.05,10.1
O=C(NCC1CCOC1)N1CCN(Cc2ccc3c(c2)CCO3)CC1 (configuration not stated),-0.0562,28.1
O=C(CN1CCOC(Cn2cccn2)C1)Nc1nccs1 (configuration not stated),-4.87,-17.3
CC(=O)c1cccc(OCCCC(=O)N(C)CCc2ccncc2)c1,-0.591,-45.6
CCn1ncc2c1C(COC)CN(Cc1ccc(OC)cc1)C2 (configuration not stated),-4.44,-3.46
COc1ccc(C(=O)N2CCCC(CNS(C)(=O)=O)C2)cc1F (configuration not stated),1.03,22.9
